From the supplement of paper PMC9942566
± gives the standard deviation of the averaged measurements.

tested on: Serratia marcescens K904 PosmB-luxCDABE reporter (pMQ747); assay: PosmB-lux reporter fold induction (RLU/OD600 relative to no-compound control), highest over Biolog concentrations; higher = stronger reporter activation; conditions: Biolog plate: PM14; well positions: D1-4; ΔrcsB mutant CMS5177; 4 h
Method: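 Serratia marcescens K904 (wild type) or its isogenic ΔrcsB mutant, carrying the Rcs-dependent PosmB-luxCDABE reporter plasmid pMQ747, was grown in LB at OD600 0.1 in Biolog Phenotype MicroArray plates PM11-20 for 4 h at 30-32°C. Each compound is present at 3-4 proprietary concentrations (not stated); per the Fig. S1 legend the value given is the highest fold over those wells. Three independent trials.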

| Structure (SMILES) | PosmB-lux reporter fold induction |
| --- | --- |
| [Cl][Cd][Cl] [Cadmium chloride] | 0.871 ± 0.061 |

same assay, conditions: Biolog plate: PM20; well positions: E5-8; ΔrcsB mutant CMS5177; 4 h

| Structure (SMILES) | PosmB-lux reporter fold induction |
| --- | --- |
| CCCCCCCCCCCCNC(=N)N [dodine] | 1.31 ± 0.24 |
